Several values for one entry are separate records, joined by “and”; a condition that tells them apart may be missing. Equal values may be shown once. The campaign covered roughly 5,500 compounds. About 2,000 (36%) were called active. Inconclusive results (about 18%) are left out. No stated cut-off is given here; in the data, active means normalized growth mostly below about 0.91 (no sharp cut-off); inconclusive means no clear call, values can overlap the other calls; inactive means mostly above about 0.92. This is one part of the list.
Assay: chemical genetic growth profiling, strain panel (AID 1159580);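 further: tested at 20 µM; growth read once vehicle control cultures reached saturation at 30 °C; 1 = growth at the plate median or of vehicle wells; lower values mean less growth of the strain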
Settings: S. cerevisiae deletion strains, growth OD

Measured: normalized growth

CN(C)C(=O)Oc1cccc([N+](C)(C)C)c1
inactive: locus YAL021C, strain ccr4, hits give low values 0.987 | locus YAL026C, strain drs2, hits give low values 1 | locus YAL030W, strain snc1, hits give low values 1 | locus YAL040C, strain CLN3, hits give low values 1 | locus YBL061C, strain skt5, hits give low values 1.01 | locus YBR009C, strain hhf1, hits give low values 1 | locus YBR021W, strain FUR4, hits give low values 0.992 | locus YBR023C, strain chs3, hits give low values 0.988 | locus YBR171W, strain sec66, hits give low values 0.992 | locus YBR229C, strain ROT2, hits give low values 0.985 | locus YBR231C, strain swc5, hits give low values 0.988 | locus YBR279W, strain paf1, hits give low values 1 | locus YCL011C, strain gbp2, hits give low values 0.996 | locus YCL016C, strain dcc1, hits give low values 0.992 | locus YCL029C, strain bik1, hits give low values 0.978 | locus YCL061C, strain MRC1 (second series), hits give low values 1 | locus YCL061C, strain MRC1, hits give low values 0.996 | locus YCL069W, strain vba3, hits give low values 1 | locus YCR088W, strain abp1, hits give low values 0.99 | locus YDL005C, strain med2, hits give low values 0.983 | locus YDL035C, strain GPR1, hits give low values 0.997 | locus YDL040C, strain nat1, hits give low values 0.992 | locus YDL074C, strain BRE1, hits give low values 1.05 | locus YDL101C, strain DUN1, hits give low values 0.986 | locus YDL134C, strain PPH21, hits give low values 0.987 | locus YDL185W, strain tfp1, hits give low values 0.98 | locus YDL192W, strain arf1, hits give low values 0.98 | locus YDR001C, strain nth1, hits give low values 0.998 | locus YDR069C, strain doa4, hits give low values 0.978 | locus YDR101C, strain arx1, hits give low values 0.977 | locus YDR137W, strain rgp1, hits give low values 1.01 | locus YDR150W, strain NUM1, hits give low values 1 | locus YDR159W, strain sac3, hits give low values 0.978 | locus YDR162C, strain NBP2, hits give low values 0.999 | locus YDR195W, strain ref2 1.01 | locus YDR297W, strain sur2, hits give low values 0.996 | locus YDR318W, strain mcm21, hits give low values 0.98 | locus YDR334W, strain swr1, hits give low values 1 | locus YDR335W, strain msn5, hits give low values 1.01 | locus YDR363W, strain ESC2, hits give low values 1.04 | locus YDR388W, hits give low values 0.986 | locus YDR392W, strain spt3, hits give low values 0.996 | locus YDR502C, strain sam2, hits give low values 0.977 | locus YEL003W, strain gim4, hits give low values 1.01 | locus YEL037C, strain rad23, hits give low values 0.998 | locus YEL061C, strain CIN8 (second series), hits give low values 1 | locus YEL061C, strain CIN8, hits give low values 0.994 | locus YER002W, strain NOP16, hits give low values 1.01 | locus YER015W, strain faa2, hits give low values 1 | locus YER016W, strain bim1, hits give low values 1.01 | locus YER110C, hits give low values 0.991 | locus YER111C, strain swi4, hits give low values 1.02 | locus YER155C, strain BEM2 (second series), hits give low values 1.01 | locus YER155C, strain BEM2, hits give low values 0.974 | locus YER167W, strain BCK2, hits give low values 0.987 | locus YFR010W, strain ubp6, hits give low values 0.996 | locus YGL078C, strain dbp3, hits give low values 0.983 | locus YGL086W, strain mad1, hits give low values 0.997 | locus YGL167C, strain pmr1, hits give low values 1.07 | locus YGL173C, strain kem1, hits give low values 1.01 | locus YGL227W, strain vid30, hits give low values 0.992 | locus YGL240W, strain doc1, hits give low values 0.986 | locus YGL248W, strain PDE1, hits give low values 0.993 | locus YGL253W, strain hxk2, hits give low values 1.01 | locus YGR135W, strain pre9, hits give low values 0.981 | locus YGR229C, strain SMI1, hits give low values 1.02 and 1.01 | locus YGR252W, strain gcn5, hits give low values 1.06 | locus YHR013C, strain ard1, hits give low values 1.02 | locus YHR027C, strain rpn1, hits give low values 0.99 | locus YHR030C, strain SLT2, hits give low values 0.992 and 0.979 | locus YHR079C, strain IRE1 (second series), hits give low values 0.979 | locus YHR079C, strain IRE1, hits give low values 0.961 | locus YHR094C, strain hxt1, hits give low values 0.989 | locus YHR129C, strain ARP1, hits give low values 0.989 | locus YHR142W, strain chs7, hits give low values 1.03 | locus YHR200W, strain rpn10, hits give low values 0.981 | locus YIL066C, strain RNR3, hits give low values 0.996 | locus YIL073C, strain SPO22, hits give low values 0.965 | locus YIL125W, strain kgd1, hits give low values 0.998 | locus YIR030C, strain dcg1, hits give low values 0.983 | locus YJL092W, strain hpr5, hits give low values 0.996 | locus YJL095W, strain BCK1 (second series), hits give low values 0.996 | locus YJL095W, strain BCK1, hits give low values 1.01 and 0.988 | locus YJL115W, strain asf1, hits give low values 1 | locus YJL129C, strain trk1, hits give low values 0.987 | locus YJL134W, strain LCB3, hits give low values 0.986 | locus YJL154C, strain vps35, hits give low values 1.01 | locus YJL164C, strain tpk1, hits give low values 1.01 | locus YJL166W, strain qcr8, hits give low values 0.999 | locus YJL168C, strain set2, hits give low values 0.988 | locus YJL187C, strain SWE1 (second series), hits give low values 0.987 | locus YJL187C, strain SWE1, hits give low values 0.992 | locus YJR043C, strain POL32, hits give low values 1.02 | locus YJR066W, strain TOR1, hits give low values 0.947

Source: PubChem BioAssay AID1159580 (chemical genetic matrix, 2015)
